Measurements taken from PubChem BioAssay AID602127 (Broad Institute, 2011).
Potency and affinity values are given separately. Activity calls are given as the source filed them.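 The calls were made as follows: active = every repeat test judged active, meaning a falling signal with potency within twice the top valid dose; inconclusive = repeat tests disagree on the call; inactive = every repeat test inactive, including signal moving upward.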

What follows are compounds tested against Cyclin-dependent kinase 2 (Homo sapiens) (UniProt P24941) (assay: CDK2 kinase inhibitors, off-target check, dose response, selectivity assay for Dyrk1A inhibitor project, biochemical, cherry-picked samples (AID 602127)). Settings: CDK2/cyclin A kinase, ADP-Glo luminescence, 60 min; series mostly up to 10 µM.

outcome, inactive:
FC(F)(F)c1cccc(Nc2nccc(-c3ccc4c(c3)OCO4)n2)c1
CN(C)S(=O)(=O)c1ccc(Cl)c(C(=O)Nc2cccc3ncccc23)c1
N#CCSc1nc(Nc2ccc3c(c2)OCO3)c2ccccc2n1
Cc1cc(NCCCn2ccnc2)n2ncc(-c3ccc(Cl)cc3)c2n1
COc1ccc(-c2[nH]ncc2-c2ccc3c(c2)OCCO3)c(O)c1
Clc1ccccc1-c1ccc2ncnc(NCc3ccc4c(c3)OCO4)c2c1
O=C(Nc1nc2c(s1)CCCC2)c1ccc(N2C(=O)CCC2=O)cc1
c1nc(NCC2CCCO2)c2cc(-c3ccc4c(c3)OCO4)ccc2n1 (stereo unspecified)
COc1cccc(NC(=O)Nc2ccc3c(c2)N(C)C(=O)CS3)c1
COc1cccc(Nc2ncnc3sc(C)cc23)c1
N#Cc1c(C(F)(F)F)cc(-c2cccc(Cl)c2)[nH]c1=O
Brc1cc(Br)cc(CNc2nccc(-c3ccc4c(c3)OCO4)n2)c1
Cc1nc(CN(C)c2ncnc3ccc(-c4ccc5c(c4)OCO5)cc23)cs1
CSCC(=O)Nc1nc(-c2ccc3c(c2)OCCO3)cs1
COc1ccc(-c2nccc(NCc3ccc(C)cc3)n2)cc1
Cc1ccnc(NC(=O)c2cccc(S(=O)(=O)N3CCN(c4ccccc4)CC3)c2)c1
COc1ccc2c(c1)CCc1c-2n[nH]c1C(=O)O
COc1ccc(-c2cc(NCCc3ccncc3)n3ncnc3n2)cc1
CC(=O)Nc1ccc(Nc2cc(C)nc3c(-c4ccccc4)cnn23)cc1
CCOC(=O)c1ccc(-c2ccc3ncnc(NCc4ccc(C)o4)c3c2)o1
Clc1ccc(CNc2nccc(-c3ccc4c(c3)OCCO4)n2)cc1Cl
Cc1nc(N)sc1-c1csc(Nc2ccccc2)n1
Fc1c(-c2ccc3ncnc(NCc4cccs4)c3c2)ccc2c1OCO2
CCN(Cc1cccs1)c1ncnc2ccc(-c3ccc4c(c3)OCO4)cc12
Cc1noc(NS(=O)(=O)c2ccc(NC(=O)c3oc4ccc(F)cc4c3C)cc2)c1C
O=C(COc1ccccc1)Nc1cccc(-c2cn3cccnc3n2)c1
c1cncc(CNc2ccnc(-c3ccc4cn[nH]c4c3)n2)c1
Cc1nc(CNc2ncnc3ccc(-c4ccc5c(c4)OCO5)cc23)cs1
Cc1ccc(CNc2ncnc3ccc(-c4ccc5c(c4)OCO5)cc23)o1
COc1cccc(NC(=O)c2sc(NC(=O)c3ccncc3)nc2C)c1
Cc1nc(CNc2ncnc3ccc(-c4ccoc4)cc23)cs1
